The list is not random: actives were taken first. Their share in the collection is about 28%.
CYP2C19 activ: increases human CYP2C19 enzyme activity; P33261; recombinant CYP2C19, luciferin-H EGE luminescence; active compounds read high; 0 = fully inhibited enzyme, 1 = untreated enzyme; activation factor at 5 µM; 96,000 tested, under 10 active;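 active means activation factor of at least 2 at 5 µM in the primary screen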;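 further: 0 = wells with 2.5 mM tranylcypromine and 1 = vehicle-only wells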
CYP2C9 activ: activators of human CYP2C9 | P11712 | recombinant CYP2C9, luciferin-H conversion, luminescence; active compounds read high; factor 1 = untreated enzyme, 0 = blocked | activation factor at 5 µM | 96,000 compounds, 1.4% hits | AID 1024;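 active means activation factor of 2 or more for CYP2C9 at a 5 µM dose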;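 further: 0 = sulfaphenazole-blocked wells and 1 = vehicle-only wells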
Target sequence (P11712 whole entry, looked up): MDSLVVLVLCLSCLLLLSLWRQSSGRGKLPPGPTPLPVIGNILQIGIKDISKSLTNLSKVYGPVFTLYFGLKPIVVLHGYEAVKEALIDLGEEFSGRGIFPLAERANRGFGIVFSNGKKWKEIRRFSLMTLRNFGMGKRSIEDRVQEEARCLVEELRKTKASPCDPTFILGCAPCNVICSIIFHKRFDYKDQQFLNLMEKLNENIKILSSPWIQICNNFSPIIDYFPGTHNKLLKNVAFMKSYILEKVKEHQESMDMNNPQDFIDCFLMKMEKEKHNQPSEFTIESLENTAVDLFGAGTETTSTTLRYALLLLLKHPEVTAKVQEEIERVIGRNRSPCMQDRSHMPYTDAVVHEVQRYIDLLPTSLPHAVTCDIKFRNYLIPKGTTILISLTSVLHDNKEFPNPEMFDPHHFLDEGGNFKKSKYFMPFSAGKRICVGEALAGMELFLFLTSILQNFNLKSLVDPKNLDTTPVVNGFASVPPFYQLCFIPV
CYP2C19 inhib: inhibitors of human CYP2C19; P33261; CYP2C19 Supersomes, luciferin-H EGE luminescence, 30 min; inhibition, % at 5 µM; AID 778; 96,000 compounds, 21% hits;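 active means CYP2C19 inhibition above a set limit at 5 µM in the primary screen, cut at about 50% in these data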;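 further: plate controls were negative control wells for no effect and 2.5 mM tranylcypromine positive control for full effect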
DAT uptake mod: changed human dopamine transporter uptake under cocaine IC80; 110,000 compounds, 1.3% hits; LLC-PK1 hDAT cells, [14C]-dopamine uptake with cocaine IC80; actives deviate in either direction; Q01959; B-score at 10 µM; AID 449768;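 active means Z score or B-score, a plate-position-corrected score, falls beyond the plate's 99.7% confidence bounds, in either direction; inactive means both scores lie inside the 99.7% bounds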;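 further: scored against the spread of the other compound wells on the same plate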
CYP2C9 inh: blocks human cytochrome P450 2C9 | inhibition, % at 5 µM | CYP2C9 Supersomes, luciferin-H conversion, luminescence | 96,000 compounds, 20% hits | AID 777;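 active means blocking of liver enzyme CYP2C9 beyond about 50% at 5 µM, limit read from the data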
D1 allo mod: allosterically modulates the human D1 dopamine receptor; P21728; B-score at 10 µM; HEK293 D1, CRE-luciferase, dopamine EC30 potentiation; actives deviate in either direction; 58,000 compounds, 5.9% hits; AID 641;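 active means luminescence count or its row- and column-corrected plate score outside the 99.7% band of the plate's sample wells, on either side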
D1 mod confirm: confirmation of human D1 dopamine receptor allosteric modulators | shares compounds with D1 allo mod | HEK293 D1 CRE-luciferase, dopamine EC30 potentiation; active compounds read high | luminescence at 10 µM | 2,200 compounds, 88% hits;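 active means luminescence in either of two replicates above the same-plate mean plus 3 SD of the low-dose dopamine control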
D1 ag no DA: D1 (human) signaling in absence of dopamine; shares compounds with D1 allo mod; HEK293 D1 CRE-luciferase, luminescence, no dopamine; active compounds read high; luminescence at 10 µM; 1,900 compounds, 0.8% hits; in the data active means luminescence above about 3900
Isoprot counter: isoproterenol response counter-screen activity for D1 modulators; AID 647; 2,200 compounds, 63% hits; shares compounds with D1 allo mod; HEK293 D1 CRE-luciferase, isoproterenol EC30 counter-screen; calls only at 10 µM;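 active means luminescence in either replicate above plate mean of wells with a partly effective reference agonist dose plus 3 SD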;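 further: isoproterenol raises cAMP through native beta-adrenoceptor Gs so signal bypasses D1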
* marks the source's active call; other numbers are inactive results; i = inactive; · = not tested or not shown; + = active, no number.

SMILES	CYP2C19 activ	CYP2C9 activ	CYP2C19 inhib	DAT uptake mod	CYP2C9 inh	D1 allo mod	D1 mod confirm	D1 ag no DA	Isoprot counter
COc1ccc(CN2CCN(C(=O)c3ccco3)CC2)cc1	0.9	1.2	13	1	-17	4.1*	5504	1488	i
COc1ccc(-c2c3c(=O)n(C)c(=O)n(C)c3cn2C2CCCCC2)cc1	0.3	0.2	70*	0.99	77*	7.7*	15660*	1992	+
CCc1cc(=O)oc2cc(OS(C)(=O)=O)ccc12	·	·	·	-0.31	·	·	·	·	·
CS(=O)(=O)Nc1ccc(S(=O)(=O)N2CCOCC2)cc1	1	1	3	0.79	4	-0.71	·	·	·
CC(C)CCNC(=O)C1CCN(c2nc3ccccc3o2)CC1	0.8	0.8	19	-0.28	22	-0.9	·	·	·
COc1ccc(CCNS(=O)(=O)c2cccc(F)c2)cc1OC	0.5	0.5	51*	0.18	51*	8.1*	11924*	·	+
O=c1c2ccccc2nc(SCc2cn3ccsc3n2)n1-c1ccc(F)cc1	0.2	0	84*	1.7	97*	8.2*	10696*	1584	+
CC(C)C(=O)NC(c1ccc([N+](=O)[O-])cc1)c1c(O)ccc2ccccc12 (stereo unspecified)	1	0.9	4	0.5	9	·	·	·	·
O=C(N/N=C/c1ccc(Cl)cc1Cl)Nc1ccccc1	0.6	0.8	35	0.17	24	·	·	·	·
COC(=O)c1cc(NC2c3ncccc3C(=O)N2Cc2ccccc2)cc(C(=O)OC)c1 (stereo unspecified)	0	0.3	96*	-0.19	67*	19*	20824*	1580	+
CCCn1c(=O)c(C(=O)NCc2cccnc2)c(O)c2ccccc21	0.6	0.6	36	0.28	43	8.4*	15012*	1692	+
CC12CCC(C(=O)Nc3nccs3)(OC1=O)C2(C)C (stereo unspecified)	0.6	1	42	0.13	2	·	·	·	·
CCOc1ccc(-c2noc(COC)n2)cc1OC	1.1	1.1	-6	-0.15	-9	3.4*	8824*	1732	i
C/C(Cl)=C/Cn1c(SC(C)C)nc2c1c(=O)[nH]c(=O)n2C	0.8	1.1	22	-0.37	-7	32*	17228*	1588	+
CCC(=O)N1CCc2cc(S(=O)(=O)N3CCN(c4ccccn4)CC3)ccc21	0.8	0.7	19	-1.6	28	2.7*	13196*	1512	+
CCCC(c1nnnn1Cc1ccco1)N1CCC(C(N)=O)CC1 (stereo unspecified)	0.9	1.1	5	-0.27	-9	0.054	·	·	·
CCOCCCNC(=O)C1CCCN1S(=O)(=O)c1ccc(Cl)cc1 (stereo unspecified)	1	1.3	-3	0.058	-32	-0.075	·	·	·
COCCNC(=O)c1ccc(N(C)S(=O)(=O)c2ccc(OC)c(OC)c2)cc1	·	·	·	-0.47	·	11*	14404*	1504	+
CCOC(=O)C[C@H]1c2ccc(C(F)(F)F)cc2S(=O)(=O)N1C(C)(C)C	·	·	·	1.1	·	·	·	·	·
CCn1c(SCC(=O)N2CCN(c3ccc(Cl)cc3)CC2)nc2ccccc2c1=O	0.8	0.5	24	-0.025	47	-0.14	·	·	·
COC(=O)c1ccc(OC)c(CSc2nnc(COc3ccc(OC)cc3)o2)c1	0.6	0.3	38	-0.011	69*	6.4*	5284	1456	i
CCc1cc(=O)oc2cc3oc(C)c(C)c3cc12	0.6	0.8	44	-0.38	17	4.5*	5904	1888	i
CCOC(=O)C1(O)CSc2nc3sc(C(=O)O)c(C)c3c(=O)n21 (stereo unspecified)	1.2	1.1	-18	-1.4	-15	-1.9	·	·	·
